Screening results (PubChem)
Compounds with a hit are over-represented: about 9.2% of the library has one in this group of screens.
HPGD block – HPGD (human) dehydrogenase inhibition. 4.3% of 150,000 active. purified HPGD, NADH fluorescence kinetic, PGE2 substrate. Potency, µM, for the others: top-dose activity change, negative = inhibition, actives largely listed as inhibitors; also: % is scaled to controls: 0 for no effect and ±100 for the full control effect
Target sequence (P15428 whole entry, looked up): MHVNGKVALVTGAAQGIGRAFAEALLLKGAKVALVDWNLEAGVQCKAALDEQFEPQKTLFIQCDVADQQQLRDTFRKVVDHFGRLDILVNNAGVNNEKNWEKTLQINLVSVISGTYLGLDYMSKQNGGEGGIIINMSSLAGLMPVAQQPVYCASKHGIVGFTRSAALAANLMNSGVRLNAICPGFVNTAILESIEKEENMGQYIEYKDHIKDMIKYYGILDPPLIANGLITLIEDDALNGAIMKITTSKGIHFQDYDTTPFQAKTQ
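NADH formation kinetics: reaction with 30 uM PGE2 and 1 mM NAD+ (final), 20 nM enzyme, Tris-HCl pH 8 with Tween 20, after 15 min compound preincubation at room temperature. Fluorescence change, last versus first of five reads.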
HTT ATP protect – cytoprotection in Huntington HTT-Q103 PC12 cell model; PC12 HTT-Q103 induced, cytoprotection, ATP luminescence, 40 h; 0.14% of 230,000 active; Potency, µM (top dose mostly 56.4 µM), for inactives: cytoprotection (ATP increase), actives largely listed as activators; active = well fitted curve in the direction sought with a large enough effect; inconclusive = small, poorly fitted or top-dose-only effect, or another doubt; inactive = no such curve, though single readings can be large; an effect the other way counts as inactive or inconclusive; also: % of control where 0% means no effect; nearly all actives have a fitted effect of over 45% in size
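Quantitative HTS on tebufenozide-induced (100 nM) PC12 cells expressing HTTQ103 exon 1–GFP; compounds tested as a concentration series; survival measured via cellular ATP.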
KDM4E inh – blocks human JMJD2E demethylase activity; Potency, µM (highest dose often 57.1 µM), for the others: at the highest dose activity change, negative = inhibition, most hits filed as inhibitors; JMJD2E catalytic domain, FDH-coupled NADH fluorescence (FDH is formaldehyde dehydrogenase); 1.6% of 230,000 active; B2RXH2; AID 2147;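 also: 0% = wells with enzyme and -100% = buffer wells without enzyme; nearly all actives have a fitted effect of over 50% in size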
Target sequence (B2RXH2 1-337 limits assumed): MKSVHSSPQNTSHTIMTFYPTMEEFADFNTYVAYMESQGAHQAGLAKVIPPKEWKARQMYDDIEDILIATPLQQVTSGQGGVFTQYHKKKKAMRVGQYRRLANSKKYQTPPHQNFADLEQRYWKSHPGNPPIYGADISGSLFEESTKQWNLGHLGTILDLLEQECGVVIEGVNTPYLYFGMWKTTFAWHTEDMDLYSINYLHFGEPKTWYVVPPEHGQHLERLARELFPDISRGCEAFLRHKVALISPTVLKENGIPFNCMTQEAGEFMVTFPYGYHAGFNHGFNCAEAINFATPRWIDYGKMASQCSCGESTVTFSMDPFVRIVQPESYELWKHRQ
LMNA splice mod – modulators of lamin A splicing. HeLa LMNA splicing GFP/RFP minigene ratio, 48 h. Potency, µM (top dose mostly 46.1 µM), for inactives: at the top dose ratio change, negative = inhibition, most hits filed as inhibitors. 0.01% of 200,000 active. AID 1487; active = well fitted inhibition curve with a large enough effect in the signal ratio, with a control signal flat, not every such curve was filed as active; inconclusive = small, poorly fitted or top-dose-only effect, or effect the other way, or a change in a side signal; the % refers to the signal ratio; also: % is scaled to controls: 0 for no effect and ±100 for the full control effect
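S3 HeLa stable clones carrying a lamin A-EGFP splicing minigene plus DsRed2 were seeded at 600 cells/well in Opti-MEM with 2% FBS, pin-dosed and incubated 48 h at 37°C. Acumen cytometry (488 nm) gave the GFP/RFP total-intensity ratio.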
ALDH1A1 inh – ALDH1A1 (human) enzyme inhibition; Purified ALDH1A1, NADH fluorescence, propionaldehyde substrate; Potency, µM (titrated, usually from 75.3 µM), inactives show at the highest dose activity, negative = inhibition, usual class: inhibitors; 7.3% of 220,000 active;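 also: plate controls were no enzyme wells and a reference inhibitor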
HTT aggregate – inhibitors of mutant huntingtin aggregate formation in PC12 cells. PC12 HttQ103-GFP aggregates, Acumen cytometry, 40 h. Potency, µM (top dose mostly 46.1 µM), inactives show at the highest dose activity change, negative = inhibition, actives largely listed as inhibitors. 1.1% of 220,000 active; active = well fitted curve in the direction sought with a large enough effect; inconclusive = small, poorly fitted or top-dose-only effect, or another doubt; inactive = no such curve, though single readings can be large; an effect the other way counts as inactive or inconclusive; also: % is scaled to controls: 0 for no effect and ±100 for the full control effect; nearly all actives have a fitted effect of over 60% in size
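Huntingtin Q103 exon 1–GFP aggregates in induced PC12 cells (100 nM tebufenozide) were quantified by cytometry from lysates, with compounds dosed in titration.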
Numbers without * were called inactive; ? = inconclusive; / = no result given; ! = not confirmed by another sample; [ ] = another dose, or the depositor's remark. Unless noted, calls follow the shape of the dose curve; as a rule, active = well fitted inhibition curve with a large enough effect (not every such curve was filed as active); inconclusive = small, poorly fitted or top-dose-only effect, or another doubt; inactive = no such curve, though single readings can be large or run the other way. Potency is read from the fitted curve at half-maximal effect.

SMILES	HPGD block	HTT ATP protect	KDM4E inh	LMNA splice mod	ALDH1A1 inh	HTT aggregate
CC(=O)NCCNc1ncnc2ccc(-c3c(C)noc3C)cc12	/	-65.1%	/	?	?	/
CC1CCN(C(=O)C2CCN(S(=O)(=O)c3cccc4nonc34)CC2)CC1	15.8µM*	-17.3%	-1.9%	-1.3%	?	-2.0%
CC(=O)c1ccc(N2CCN(c3ccc(C(N)=O)cc3[N+](=O)[O-])CC2)cc1	/	-8.8%	-1.2%	/	4.4%	27.3%
CCOC(=O)C1CCCN(C2CC(=O)N(c3ccc(N4C(=O)CC(N5CCCC(C(=O)OCC)C5)C4=O)cc3)C2=O)C1 (stereo unspecified)	/	-18.5%	-4.3%	/	3.16µM*	20.3%
COc1ccc2c3c(cccc13)C(=O)N(O)C2=O	-15.1%	/	?	?	?	?
Cn1c(SCC(=O)N/N=C/C=C/c2ccco2)nc2ccccc21	-25.1%	/	?	6.5%	14.1µM*	?
CCOc1ccc(N2C(=O)CC(NCCc3ccncc3)C2=O)cc1 (stereo unspecified)	-6.3%	-3.0%	6.4%	-4.1%	?	-1.9%
Cc1cccc(CNC(=O)CN2C(=O)CSc3c2c(C)nn3-c2ccccc2)c1	/	/	/	-3.4%[46 µM]	/	/
COC(=O)c1sccc1NC(=O)CC1NCCNC1=O (stereo unspecified)	/	6.4%[10 µM]	?	/	/	6.3%[9.22 µM]
O=C(O)COc1ccccc1/C=C1\SC(=S)N(/N=C/c2ccccc2O)C1=O	8.91µM*	19.7%[10 µM]	-11.2%	-10.9%	?	4.7%
COCCCNC(=O)CSc1nc2cc3c(cc2c(=O)n1CCCC(=O)NCc1ccc2c(c1)OCO2)OCO3	/	/	/	8.2%[46 µM]	/	/
CCCC(=O)Nc1ncnc2c1ncn2[C@@H]1O[C@H]2COP(=O)(O)O[C@@H]2[C@@H]1OC(=O)CCC	-1.7%	14.7%[40.3 µM]	-4.4%[25.5 µM]	?	15.7%[20.9 µM]	/
COc1ccc(N2C(=O)CSC23C(=O)N(CC(=O)NCc2ccccc2)c2ccccc23)cc1 (stereo unspecified)	/	/	/	-3.7%[46 µM]	/	/
O=C(CCC(=O)N/N=C/c1ccccc1O)NCc1ccccc1	-27.2%	4.4%[10 µM]	?	3.6%	-2.5%	10µM*
CC1(C)Cc2nc3oc4c(=S)nc[nH]c4c3cc2CO1	28.2µM*	-21.0%	?	-11.8%	3.16µM*	-6.0%
O=C1NC(C(=O)O)=CC(c2ccc([N+](=O)[O-])cc2)N1 (stereo unspecified)	/	16.6%[10 µM]	-7.1%	/	14.1µM*	-9.1%[9.22 µM]
O=C(NC1CC(=O)N(c2cccc(F)c2)C1)C1CCCC1 (stereo unspecified)	/	/	/	2.5%[46 µM]	/	/
CCn1c(=O)cc(OCC(=O)NCc2ccc(C)o2)c2ccccc21	?	-9.8%[10 µM]	-0.3%	-11.8%	22.4µM*	?
COc1cc(OC)c(NC(=O)Cn2c(=O)oc3cc(S(=O)(=O)N4CCCC4)ccc32)cc1Cl	/	/	/	-7.1%[46 µM]	/	/
NNC(=O)CSc1nc(-c2ccccc2)nc2c1CCCC2	/	-44.4%	5.1%	-3.8%[46 µM]	2µM*	16.9%
CC(C)[C@H]1C(=O)C(C(N)=O)=C(O)[C@]2(O)C(=O)C3=C(O)c4c(O)ccc(N(C)C)c4C[C@H]3C[C@@H]12	/	-3.4%[1.9 µM]	/	/	/	/
O=C(CNC(=O)c1ccccc1Br)N/N=C/c1cc(Br)ccc1O	/	-152.5%	?	/	3.4%	3.55µM*
O=C(C1=COCCO1)N1CCN(S(=O)(=O)c2cccc(Cl)c2Cl)CC1	-11.3%	-10.9%[10 µM]	-0.2%	5.6%	-3.2%	-2.9%
O=C(/C=C/c1ccccc1)NC(NC(=S)Nc1cc(Cl)ccc1Cl)C(Cl)(Cl)Cl (stereo unspecified)	-7.9%	-30.5%	4.3%	4.5%[0.0737 µM]	22.4µM*	2.82µM*
CNC(=S)N1N=C(c2ccc(C)cc2)CC1c1cc(OC)ccc1OC (stereo unspecified)	/	-23.5%	?	0.6%[46 µM]	-4.4%	10.6%
SMILES	HPGD block	HTT ATP protect	KDM4E inh	LMNA splice mod	ALDH1A1 inh	HTT aggregate
OCC(O)C(O)C(O)CO (stereo unspecified)	-6.6%	-7.6%	0.3%	0.6%	1.0%	-2.7%
N[C@H](C(=O)O)[C@H](O)C(=O)O	-14.2%	-12.4%	12.6µM*!	-16.3%	8.7%	/
COc1cc(C(=O)NCCc2ccc3c(c2)OCCO3)ccc1OCC(=O)N1CCOCC1	-29.4%	-34.3%	1.6%	13.0%	22.4µM*	14.4%
COc1ccc(/C=C(\C#N)C(=O)Nc2cc(S(=O)(=O)N3CCOCC3)ccc2N2CCCC2)cc1	12.6µM*	-18.3%[10 µM]	-23.2%	5.5%	10µM*	-0.1%
O=C(Cc1ccc(F)cc1)Oc1ccc(C(=S)N2CCCC2)cc1	-11.6%	16.3%[0.074 µM]	8.4%	5.6%	-3.4%	2.6%
O=C(NCCNc1ccc([N+](=O)[O-])cc1)c1cccc(Br)c1	-8.9%	/	-5.7%	-0.5%	7.08µM*	10.4%
CCn1c(SCC(=O)N=Nc2c(O)[nH]c3ccccc23)nc2ccccc21	-13.3%	-8.5%[10 µM]	2.9%	?	6.31µM*	15.4%
CCOC(=O)c1c(C)[nH]c(C)c1S(=O)(=O)N1CCCC(C(=O)N2CCN(c3cccc(C)c3C)CC2)C1 (stereo unspecified)	/	/	/	-26.9%[46 µM]	/	/
CCCCc1ccc(NC(=S)NCc2cccc(OC)c2)cc1	/	-54.3%	-9.2%	/	?	-4.9%[9.22 µM]
CC(C)(C)Cc1nnc(NC(=O)Cc2ccc([N+](=O)[O-])cc2)s1	14.1µM*	1.0%[10 µM]	-1.6%	2.8%	11.2µM*	-1.5%
Cc1noc(C)c1-c1ccc2ncnc(NC3CC3)c2c1	14.1µM*	-55.3%	-7.0%	?	-8.6%	/
CCNc1ccc(S(=O)(=O)N(C)C)cc1NCC(=O)Nc1ccc(F)c(Cl)c1	-9.1%	-11.6%[10 µM]	5.7%	?	25.1µM*	-22.3%
O=C(CNC(=O)c1ccccc1)N/N=C/c1cc(Br)ccc1O	-10.3%	/	28.2µM*	?	8.2%	3.16µM*
CC1=C(C(=O)Nc2ccccc2C)C(c2cccs2)NC(=S)N1 (stereo unspecified)	-13.8%	12.5%[10 µM]	-10.2%	-13.2%	12.6µM*	-8.5%
COc1ccc2ccc3c(c2c1)N=C[C@]1(O3)N(C)c2ccccc2C1(C)C	31.6µM*	-57.0%	11.2µM*	?	?	?
N#Cc1cnn(-c2nc(SCc3ccccc3)nc3sc4c(c23)CCCC4)c1N	-24.3%	-46.1%	-4.5%	19.4%	8.91µM*	-4.6%
O=C(CSc1nnc(SCc2ccccc2)s1)N/N=C/C=C/c1ccco1	28.2µM*	12.9%[10 µM]	?	-9.9%	14.1µM*	?
Cc1ccccc1C(=O)NC1CCN(C(=O)N(c2ccccc2)c2ccccc2)CC1	-18.6%	2.1%	-4.6%	86.8%	?	1.4%
c1cncc(-c2nnc(-c3cccnc3)nn2)c1	8.91µM*	-122.7%[10 µM]	?	?	11.2µM*	?
O=C(COc1ccc(Br)cc1)N1CCN(c2ccc([N+](=O)[O-])c(N3CCCCC3)c2)CC1	/	?	1.5%	?	3.98µM*	-17.3%
